Laboratory results taken from PubChem BioAssay (Tox21).
Inconclusive results are not listed. Active and inactive are the calls of the source. Unless noted, calls follow the shape of the dose curve; as a rule, active = well fitted curve in the direction sought with a large enough effect in the repeat runs; inconclusive = weak or mixed curves; inactive = no such curve, though single readings can be large; an effect the other way counts as inactive or inconclusive.

Legend:
[1] = target: Aryl hydrocarbon receptor (Homo sapiens) (UniProt P35869); assay: qHTS assay to identify small molecule that activate the aryl hydrocarbon receptor (AhR) signaling pathway (AID 743085); also: nearly all actives have a fitted effect of over 15% in size; also: potency is read from the fitted curve at half-maximal effect;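 as to activation: HG2L7.5c1 human HepG2 liver cells with stably integrated DRE-driven firefly reporter; series mostly up to about 70 µM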
Sequence of Aryl hydrocarbon receptor (Homo sapiens) (P35869 whole entry, looked up): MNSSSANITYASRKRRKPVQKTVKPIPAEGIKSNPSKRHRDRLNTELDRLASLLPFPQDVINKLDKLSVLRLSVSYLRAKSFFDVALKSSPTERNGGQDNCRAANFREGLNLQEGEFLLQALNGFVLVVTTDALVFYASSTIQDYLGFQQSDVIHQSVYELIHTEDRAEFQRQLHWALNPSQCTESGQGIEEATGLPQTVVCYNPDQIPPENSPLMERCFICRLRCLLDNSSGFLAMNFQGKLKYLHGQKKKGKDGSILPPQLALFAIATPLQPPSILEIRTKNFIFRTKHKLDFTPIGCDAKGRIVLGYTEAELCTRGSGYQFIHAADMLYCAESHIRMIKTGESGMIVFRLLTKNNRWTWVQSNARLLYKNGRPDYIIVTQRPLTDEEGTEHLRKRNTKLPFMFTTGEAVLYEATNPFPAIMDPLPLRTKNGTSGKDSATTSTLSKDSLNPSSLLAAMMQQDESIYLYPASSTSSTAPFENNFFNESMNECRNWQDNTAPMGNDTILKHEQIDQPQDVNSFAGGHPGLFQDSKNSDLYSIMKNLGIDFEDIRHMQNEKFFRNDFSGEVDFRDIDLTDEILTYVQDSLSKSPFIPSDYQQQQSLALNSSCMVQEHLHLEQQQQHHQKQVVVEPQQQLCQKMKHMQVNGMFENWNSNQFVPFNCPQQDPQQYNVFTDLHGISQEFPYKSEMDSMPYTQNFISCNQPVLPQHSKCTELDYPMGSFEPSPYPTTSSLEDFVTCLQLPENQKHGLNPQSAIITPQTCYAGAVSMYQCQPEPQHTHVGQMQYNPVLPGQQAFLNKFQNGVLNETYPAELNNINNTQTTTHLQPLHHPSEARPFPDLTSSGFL
How it was run: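 HepG2 cells (HG2L7.5c1) stably carrying a firefly luciferase reporter driven by 20 dioxin responsive elements were exposed to compound for 24 h at 37C after a 5 h settling period; luminescence rise (ONE-Glo) indicated activation.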

[2] = qHTS assay to identify small molecule that activate the aryl hydrocarbon receptor (AhR) signaling pathway - cell viability counter screen (AID 743086);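 also: HepG2 liver cells carrying the AhR DRE luciferase reporter; series mostly up to about 70 µM; nearly all actives have a fitted effect of over 45% in size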
How it was run: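 HepG2-AhR-luc (HG2L7.5c1) cells, 4000/well, were preincubated 5 h at 37C, exposed to compound in qHTS format for 24 hr at 37C, then given CellTiter-Fluor for 30 min; viability was read as fluorescence in the reporter wells.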

[3] = target: Peroxisome proliferator-activated receptor gamma (Homo sapiens) (UniProt P37231); assay: qHTS assay to identify small molecule agonists of the peroxisome proliferator-activated receptor gamma (PPARg) signaling pathway (AID 743094; active = well fitted activation curve with a large enough effect in the signal ratio in the repeat runs, not every such curve was filed as active; the % refers to the signal ratio)
Sequence of Peroxisome proliferator-activated receptor gamma (Homo sapiens) (P37231 whole entry, looked up): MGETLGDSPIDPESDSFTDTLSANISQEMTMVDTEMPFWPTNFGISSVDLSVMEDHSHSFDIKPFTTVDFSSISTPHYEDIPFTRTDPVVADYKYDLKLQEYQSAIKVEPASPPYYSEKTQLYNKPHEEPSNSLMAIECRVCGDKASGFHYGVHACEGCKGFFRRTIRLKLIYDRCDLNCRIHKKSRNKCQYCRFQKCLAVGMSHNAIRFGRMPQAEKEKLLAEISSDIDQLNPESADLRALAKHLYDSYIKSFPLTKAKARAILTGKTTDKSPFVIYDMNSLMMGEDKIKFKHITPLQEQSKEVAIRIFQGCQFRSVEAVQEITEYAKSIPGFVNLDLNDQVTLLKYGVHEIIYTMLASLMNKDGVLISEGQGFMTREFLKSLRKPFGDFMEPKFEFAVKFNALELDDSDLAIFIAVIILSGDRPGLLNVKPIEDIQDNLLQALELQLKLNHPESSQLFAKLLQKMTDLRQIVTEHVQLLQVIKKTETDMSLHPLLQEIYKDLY
How it was run: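 Reporter activation was scored by fluorescence of cleaved LiveBLAzer B/G substrate (1 h, room temperature) in PPARg-bla HEK293H cells previously treated 17 h at 37C with DMSO-dissolved compounds.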

[4] = target: Peroxisome proliferator-activated receptor gamma (Homo sapiens) (UniProt P37231); assay: qHTS assay to identify small molecule antagonists of the peroxisome proliferator-activated receptor gamma (PPARg) signaling pathway (AID 743191; calls by dose curve; also: series mostly up to about 63 µM; nearly all actives have a fitted effect of over 30% in size)
How it was run: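 GeneBLAzer PPARg UAS-bla HEK293H cells carrying a UAS-driven beta-lactamase reporter were plated at 3000 cells/well, preincubated 5 h at 37C, then given compound for 17 h at 37C; LiveBLAzer B/G FRET substrate was read after 1 h at room temperature.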

[5] = qHTS assay to identify small molecule antagonists of the peroxisome proliferator-activated receptor gamma (PPARg) signaling pathway - cell viability counter screen (AID 743194); conditions: Potency: co-treated with 50 nM rosiglitazone; also: nearly all actives have a fitted effect of over 55% in size
How it was run: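 PPARg-UAS-bla HEK293H cells were plated, rested 5 h at 37 C, then treated with compounds plus rosiglitazone (50 nM final) for 17 h at 37 C; viability was then read by CellTiter-Glo luminescence after 30 min at room temperature.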

[6] = qHTS assay for small molecule agonists of the antioxidant response element (ARE) signaling pathway (AID 743202; active = well fitted activation curve with a large enough effect in the signal ratio in the repeat runs, not every such curve was filed as active; the % refers to the signal ratio)
How it was run: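 Steps: seed ARE-bla HepG2 cells (2,000/well); incubate 5 h at 37 C; add compounds by pin tool; incubate 16 h at 37 C; add FRET substrate; read fluorescence after 2 h at RT.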

[7] = qHTS assay for small molecule agonists of the antioxidant response element (ARE) signaling pathway - cell viability counter screen (AID 743203; calls by dose curve; also: nearly all actives have a fitted effect of over 55% in size)
How it was run: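 Viability counter screen: stably transfected ARE-bla HepG2 line, 16 hrs compound exposure at 37C/5% CO2, ATP-based CellTiter-Glo luminescence measured in the reporter wells.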

[8] = qHTS assay for small molecule activators of the heat shock response signaling pathway - cell viability counter screen (AID 743209); also: nearly all actives have a fitted effect of over 50% in size
How it was run: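 Viability of HSE-bla HeLa cells is measured with CellTiter-Glo in the wells already used for the reporter read. Compound exposure lasts 5 h at 37 C, and luminescence is read after 30 min at room temperature.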

[9] = qHTS assay for small molecule activators of the heat shock response signaling pathway (AID 743210; active = well fitted activation curve with a large enough effect in the signal ratio in the repeat runs, with a control signal flat, not every such curve was filed as active; the % refers to the signal ratio;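 also: HeLa cells with beta-lactamase reporter driven by heat shock elements; series mostly up to about 63 µM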)
How it was run: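 Activation of heat shock element-controlled beta-lactamase expression is measured in HeLa cells by LiveBLAzer FRET fluorescence, with compound exposure lasting 5 h at 37 C and substrate loading 2.5 h at room temperature.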

[10] = qHTS assay to identify small molecule agonists of the peroxisome proliferator-activated receptor delta (PPARd) signaling pathway - cell viability counter screen (AID 743211); also: nearly all actives have a fitted effect of over 55% in size
How it was run: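 PPARd-bla HEK293H cells (UAS-beta-lactamase reporter) were treated with compounds for 17 h at 37 C. Viability was then read in the same wells by CellTiter-Glo luminescence after 30 min at room temperature.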
% is scaled to controls: 0 for no effect and ±100 for the full control effect.

NNC(N)=O
inactive: Potency [1] | Potency [2] | outcome [3] | Potency [4] | Potency [5] | Potency [6] | Potency [7] | Potency [8] | Potency [9] | Potency [10]

O=C(Cl)C(Cl)(Cl)Cl
inactive: Potency [1] | Potency [2] | outcome [3] | Potency [4] | Potency [5] | Potency [6] | Potency [7] | Potency [8] | Potency [9] | Potency [10]

Cn1c(CCCC(=O)O)nc2cc(N(CCCl)CCCl)ccc21
inactive: Potency [1] | Potency [2] | outcome [3] | Potency [4] | Potency [5] | Potency [6] | Potency [7] | Potency [8] | Potency [9] | Potency [10]

CC(C)NCC(O)c1ccc([N+](=O)[O-])cc1 (stereo unspecified)
inactive: Potency [1] | Potency [2] | outcome [3] | Potency [4] | Potency [5] | Potency [6] | Potency [7] | Potency [8] | Potency [9]

N#CN
inactive: Potency [1] | Potency [2] | outcome [3] | Potency [4] | Potency [5] | Potency [6] | Potency [7] | Potency [8] | Potency [9] | Potency [10]

CCCC(C)(COC(N)=O)COC(N)=O
inactive: Potency [1] | Potency [2] | outcome [3] | Potency [4] | Potency [5] | Potency [6] | Potency [7] | Potency [8] | Potency [9] | Potency [10]

COc1cc(CCN)cc(OC)c1OC
inactive: Potency [1] | Potency [2] | outcome [3] | Potency [4] | Potency [5] | Potency [6] | Potency [7] | Potency [8] | Potency [9] | Potency [10]

BrCCc1ccccc1
inactive: Potency [1] | Potency [2] | outcome [3] | Potency [4] | Potency [5] | Potency [6] | Potency [7] | Potency [8] | Potency [9] | Potency [10]

ClCCCCl
inactive: Potency [1] | Potency [2] | outcome [3] | Potency [4] | Potency [5] | Potency [6] | Potency [7] | Potency [8] | Potency [9] | Potency [10]

CCOc1cc(OP(=S)(OC)OC)nc(CC)n1
inactive: Potency [1] | Potency [2] | outcome [3] | Potency [4] | Potency [5] | Potency [6] | Potency [7] | Potency [8] | Potency [9]

ClCCCCCCCl
inactive: Potency [1] | Potency [2] | outcome [3] | Potency [4] | Potency [5] | Potency [6] | Potency [7] | Potency [8] | Potency [9] | Potency [10]

C[N+]1(C)CCCCC1
inactive: Potency [1] | Potency [2] | outcome [3] | Potency [4] | Potency [6] | Potency [7] | Potency [8] | Potency [9]

CCCN1CCC[C@@H]2Cc3nc(N)ncc3C[C@H]21
inactive: Potency [2] | outcome [3] | Potency [4] | Potency [5] | Potency [7] | Potency [8] | Potency [9] | Potency [10]
active: Potency [1] 21.1 µM

C[C@H](N)C(=O)c1ccccc1
inactive: Potency [1] | Potency [2] | outcome [3] | Potency [4] | Potency [5] | Potency [7] | Potency [8] | Potency [9] | Potency [10]

CCN(CC)CCOC(=O)C(O)(c1ccccc1)c1ccccc1
inactive: Potency [1] | Potency [2] | outcome [3] | Potency [4] | Potency [5] | Potency [7] | Potency [8] | Potency [9] | Potency [10]

S=C=S
inactive: Potency [1] | Potency [2] | outcome [3] | Potency [4] | Potency [5] | Potency [6] | Potency [7] | Potency [8] | Potency [10]

CCC1(c2ccccc2)C(=O)N(COC)C(=O)N(COC)C1=O
inactive: Potency [1] | Potency [2] | outcome [3] | Potency [4] | Potency [5] | Potency [6] | Potency [7] | Potency [9] | Potency [10]

Clc1cc2c(cc1Cl)Oc1cc(Cl)c(Cl)cc1O2
active: Potency [1] 0.0011 µM
inactive: viability change, negative = cytotoxic [2] -4.26% [at 0.341 µM] | activation [3] -9.85% [at 0.285 µM] | ratio activity, negative = inhibition [4] -3.27% [at 0.275 µM] | activity change, negative = cytotoxicity [5] 15.5% [at 0.275 µM, co-treated with 50 nM rosiglitazone] | viability change, negative = cytotoxic [7] -8.47% [at 0.338 µM] | activity change, negative = cytotoxicity [8] -11.9% [at 0.275 µM] | activation [9] -0.0962% [at 0.275 µM] | activity change, negative = cytotoxicity [10] -2.8% [at 0.275 µM]

CCOC(=O)C(Cl)Cc1cc(-n2nc(C)n(C(F)F)c2=O)c(F)cc1Cl (stereo unspecified)
inactive: Potency [1] | Potency [2] | outcome [3] | Potency [4] | Potency [5] | Potency [7] | Potency [8] | Potency [9] | Potency [10]

CCOC1Oc2ccc(OS(C)(=O)=O)cc2C1(C)C (stereo unspecified)
inactive: Potency [1] | Potency [2] | outcome [3] | Potency [4] | Potency [5] | Potency [8] | Potency [10]

CC(C)N(Cc1ccccc1)C(=O)C(C)(C)C
inactive: Potency [1] | Potency [2] | outcome [3] | Potency [4] | Potency [6] | Potency [7] | Potency [8] | Potency [9] | Potency [10]

CN(C)CCN(C)C
inactive: Potency [1] | Potency [2] | outcome [3] | Potency [4] | Potency [5] | Potency [6] | Potency [7] | Potency [8] | Potency [10]

CC1=C2[C@H]3OC(=O)[C@@H](C)[C@@H]3CC[C@@]2(C)C=CC1=O
inactive: Potency [1] | Potency [2] | outcome [3] | Potency [4] | Potency [5] | Potency [7] | Potency [8] | Potency [9] | Potency [10]

CCOC(=O)N(C)N=O
inactive: Potency [1] | Potency [2] | outcome [3] | Potency [4] | Potency [5] | Potency [7] | Potency [8] | Potency [9] | Potency [10]

CN=CNc1ccc(C)cc1C
inactive: Potency [1] | Potency [2] | outcome [3] | Potency [4] | Potency [5] | Potency [7] | Potency [8] | Potency [9] | Potency [10]

[O-][Br+2]([O-])O
inactive: Potency [1] | Potency [2] | outcome [3] | Potency [4] | Potency [5] | Potency [7] | Potency [8] | Potency [9] | Potency [10]

CC(C)(O)C(Cl)(Cl)Cl
inactive: Potency [1] | Potency [2] | outcome [3] | Potency [4] | Potency [6] | Potency [7] | Potency [8]

CCC(C)(C#N)N=NC(C)(C#N)CC (stereo unspecified)
inactive: Potency [1] | Potency [2] | outcome [3] | Potency [4] | Potency [5] | Potency [7] | Potency [8] | Potency [9] | Potency [10]
